Results reported in PubChem BioAssay (NCI).
The panel holds about 83,000 compounds, 20% with a hit somewhere; the sample as a whole holds those more often.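 Testing used 96-well plates and a 48-hour single-concentration exposure. Example: -40 means 40% of the starting cells died.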 Unmarked numbers belong to inactive results. Activity calls are given as the source filed them. How the source made its calls: active means growth percent below 10; inactive means the rest.

test system: COLO 205 colon; assay: NCI-60 one-dose screen, 48 h (100 = growth as untreated, 0 = no growth, -100 = all killed); details: 10 µM unless noted

SMILES | growth
O=C(O)c1ccccc1Nc1cccc(S(F)(F)(F)(F)F)c1 | 104%
COc1ccc(C2c3ccc4ccccc4c3Oc3ncnc(N)c32)cc1 (stereo not given) | 94.5%
CN1CCN(Cc2ccc(NC(=O)c3cncc(C#Cc4cnc(N)c5cccnc45)c3)cc2C(F)(F)F)CC1 | -20.5% (active)
COc1ccc(OCC(=O)Nc2ccc(-c3nc4ccccc4s3)cc2C)cc1 | 120%
Oc1ccc2c(=S)cc(-c3ccc(Br)cc3)oc2c1O | 103%
O=C1CC(c2nc3ccccc3s2)CN1C1CCCCC1 (stereo not given) | 101%
COc1cccc(-n2cc(-c3nc(Nc4cc(C)[nH]n4)c4ccccc4n3)nn2)c1 | 85.8%
CCN(CC)CC#CCOC(=O)[C@]1(C)CCC[C@@]2(C)[C@H]1CC(C=O)=C1C=C(C(C)C)CC[C@@H]12 | 44.5%
CC(=O)Nc1ccc2c(c1)c(NC(C)=O)nn2C(=O)Nc1ccc(Cc2ccccc2)cc1 | 102%
Cc1cc(Nc2nc(N3CCNCC3)nc3ccccc23)n[nH]1 | 90.8%
COC(=S)SCN(CSC(=S)OC)c1ccc(Cl)cc1 | 111%
CCN(CC)CCC(=O)Nc1ccc(Cn2nnc3c2C(=O)c2nnn(Cc4ccc(NC(=O)CCN(CC)CC)cc4)c2C3=O)cc1 | -86.7% (active)
O=C(CCCCN1CCOCC1)Nc1ccc(Cn2nnc3c2C(=O)c2nnn(Cc4ccc(NC(=O)CCCCN5CCOCC5)cc4)c2C3=O)cc1 | -78.8% (active)
COc1ccc(C(=O)c2sc3nc(-c4ccccc4OC)ccc3c2N)cc1OC | 102%
O=C1C[C@H](N2C(=O)c3ccccc3S2(=O)=O)C2CO[C@@H]1O2 | 64.1%
CC(=O)C1=C(O)C=C2Oc3c(C(=O)/C=C/c4cc(C(F)(F)F)cc(C(F)(F)F)c4)c(O)c(C)c(O)c3[C@]2(C)C1=O | -66.6% (active)
CCN(CC)c1ccc(/C=C/C2=[N+](C)c3ccccc3C2(C)C)cc1 | 4.92% (active)
c1ccc2c(Nc3cccc4ccccc34)cccc2c1 | 58.3%
CCCCCCCCCCCCCC(=O)C(C)N (stereo not given) | 15.9%
CCOC(=O)C(CC)n1c(=O)c2cc(OC)c(OC)cc2c2cnc3[nH]ccc3c21 (stereo not given) | 86%
O=C1C2CC=CCC2C(=O)N1CNc1ccc(Cl)cc1 (stereo not given) | 115%
Cc1ccc(SCN2CCN(c3cccc(Cl)c3)CC2)cc1 | 115%
Cc1nc2nc(N)nc(N)c2nc1C | 117%
CSc1[nH]c2ncnc(N)c2c1C#N | 117%
O=C(CN1CCOCC1)Nc1ccc(Cn2nnc3c2C(=O)c2nnn(Cc4ccc(NC(=O)CN5CCOCC5)cc4)c2C3=O)cc1 | -83.9% (active)
